A short description of assay [1]: NCI Yeast Anticancer Drug Screen. Data for the rad50 strain (AID 155).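 Also: 0% = growth of vehicle-only cultures of the same strain.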 The conditions noted are these: S. cerevisiae rad50 strain growth inhibition, active compounds read high. In short, it runs like this:
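Relative growth inhibition (compound vs vehicle) was measured in yeast with a defined repair-gene alteration.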

A short description of assay [2]: NCI Yeast Anticancer Drug Screen. Data for the mec2-1 strain (AID 157). The conditions noted are these: S. cerevisiae mec2-1 strain, active compounds read high. In short, it runs like this:
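Compounds were applied to mec2-1 yeast cells. Their growth was then compared with that of vehicle-treated cultures to give growth inhibition.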

Assay [3] can be described thus: NCI Yeast Anticancer Drug Screen. Data for the sgs1 mgt1 strain (AID 161).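 Also: 0% = growth of cultures given vehicle only.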 The conditions noted are these: S. cerevisiae sgs1 mgt1 strain, active compounds read high. In short, it runs like this:
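This yeast growth screen uses a strain with defined DNA-repair lesions; compound-treated growth is compared with vehicle-treated growth.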

Assay [4] in a line: NCI Yeast Anticancer Drug Screen. Data for the cln2 rad14 strain (AID 165).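 Also: 0% = growth equal to vehicle treated cultures.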 The conditions noted are these: S. cerevisiae cln2 rad14 strain, active compounds read high. In short, it runs like this:
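Strain: cln2 rad14 yeast, altered in cell cycle control and DNA damage repair. Read-out: growth inhibition vs vehicle.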

Assay [5] is described as follows: NCI Yeast Anticancer Drug Screen. Data for the bub3 strain (AID 167). The conditions noted are these: S. cerevisiae bub3 mutant strain, active compounds read high. In short, it runs like this: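 Screening used yeast with an engineered genetic alteration affecting cell cycle control. Compound-exposed cultures were compared with vehicle cultures, and reduced growth was taken as inhibition.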

Assay [6] is described as follows: NCI Yeast Anticancer Drug Screen. Data for the mlh1 rad18 strain (AID 175). The conditions noted are these: S. cerevisiae mlh1 rad18 strain growth inhibition, active compounds read high. A digest of the protocol: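 A repair-deficient yeast strain is exposed to test compound, and growth is scored relative to vehicle-treated controls.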
[7] abbreviates: at 5.0 µM (retest, dose inferred, filed as 0.5).
[8] abbreviates: at 50.0 µM (retest, dose inferred, filed as 5.0).

About 79,000 compounds went through this panel and 15% of them were active in at least one assay; those are over-represented in the sample as a whole. Unmarked numbers belong to inactive results. The source made the active and inactive calls. Rule as the data show it: active = growth inhibition above about 70%; inactive = the rest.

`N#CN=[N+]([O-])c1ccc(C(=O)O)cc1`: the growth inhibition in assay [1] (setting [7]) was 80% (active); in assay [1] (setting [8]), 89% (active); in assay [1] (at 50.0 µM) it was 91.5% (active); in assay [2] (setting [7]), 87% (active); in assay [2] (setting [8]) it was 93% (active); in assay [2] (at 50.0 µM), 93.8% (active). Besides, the growth inhibition is 96% (active) in assay [3] (setting [7]); 91% (active) in assay [3] (setting [8]); 91.3% (active) in assay [3] (at 50.0 µM); 99% (active) in assay [4] (setting [7]); 84% (active) in assay [4] (setting [8]); 91.6% (active) in assay [4] (at 50.0 µM). Also, the growth inhibition in assay [5] (setting [7]) was 96% (active); in assay [5] (setting [8]), 87% (active); in assay [5] (at 50.0 µM) it was 91.5% (active); in assay [6] (setting [7]), 96% (active); in assay [6] (setting [8]) it was 89% (active); in assay [6] (at 50.0 µM), 90.9% (active).
With `COc1ccc2c(C(=O)c3ccccc3)c3[n+](cc2c1OC)CCc1cc2c(cc1-3)OCO2`, the growth inhibition was -1% in assay [1] (setting [7]); 38% in assay [1] (setting [8]); 65.7% in assay [1] (at 50.0 µM); -21% in assay [2] (setting [7]); 22% in assay [2] (setting [8]); 53.6% in assay [2] (at 50.0 µM). Besides, the growth inhibition was -4% in assay [3] (setting [7]); 20% in assay [3] (setting [8]); 52.1% in assay [3] (at 50.0 µM); -4% in assay [4] (setting [7]); 21% in assay [4] (setting [8]); 30.1% in assay [4] (at 50.0 µM). The growth inhibition in assay [5] (setting [7]) is -4%; in assay [5] (setting [8]) it was 24%; in assay [5] (at 50.0 µM), 50.3%; in assay [6] (setting [7]), -2%; in assay [6] (setting [8]), 24%; in assay [6] (at 50.0 µM), 75.5% (active).
Regarding `COc1ccc(-n2c3c(c4c(N)ncnc42)CCCC3)cc1`, the growth inhibition is -2% in assay [1] (setting [7]); -4% in assay [1] (setting [8]); -21.3% in assay [1] (at 50.0 µM); -12% in assay [2] (setting [7]); -3% in assay [2] (setting [8]); -7.3% in assay [2] (at 50.0 µM). Besides, the growth inhibition in assay [3] (setting [7]) was 11%; in assay [3] (setting [8]), -3%; in assay [3] (at 50.0 µM), -13%; in assay [4] (setting [7]), -11%; in assay [4] (setting [8]), 43%; in assay [4] (at 50.0 µM), -33%. Further, the growth inhibition was -2% in assay [5] (setting [7]); -13% in assay [5] (setting [8]); -69.2% in assay [5] (at 50.0 µM); 2% in assay [6] (setting [7]); -13% in assay [6] (setting [8]); -16.4% in assay [6] (at 50.0 µM).
As for `C=CCNC(=S)N/N=C(\CCC)c1ccccn1`, the growth inhibition in assay [1] (setting [7]) is 98% (active); in assay [1] (setting [8]) it was 95% (active); in assay [1] (at 50.0 µM), 99.3% (active); in assay [2] (setting [7]) it was 99% (active); in assay [2] (setting [8]), 96% (active); in assay [2] (at 50.0 µM) it was 99.6% (active). Besides, the growth inhibition was 99% (active) in assay [3] (setting [7]); 96% (active) in assay [3] (setting [8]); 99.6% (active) in assay [3] (at 50.0 µM); 96% (active) in assay [4] (setting [7]); 93% (active) in assay [4] (setting [8]); 99.2% (active) in assay [4] (at 50.0 µM). For the same compound, the growth inhibition is 98% (active) in assay [5] (setting [7]); 95% (active) in assay [5] (setting [8]); 99.5% (active) in assay [5] (at 50.0 µM); 99% (active) in assay [6] (setting [7]); 95% (active) in assay [6] (setting [8]); 47.9% in assay [6] (at 50.0 µM).
For the compound `CC(=O)/C(=C\c1ccc(Cl)cc1Cl)C(=O)CCN(C)C`, the growth inhibition in assay [1] (setting [7]) was 4%; in assay [1] (setting [8]) it was 99% (active); in assay [1] (at 50.0 µM) it was 97.5% (active); in assay [2] (setting [7]), -3%; in assay [2] (setting [8]), 99% (active); in assay [2] (at 50.0 µM), 99.3% (active). The growth inhibition was 11% in assay [3] (setting [7]); 99% (active) in assay [3] (setting [8]); 97.3% (active) in assay [3] (at 50.0 µM); 4% in assay [4] (setting [7]); 98% (active) in assay [4] (setting [8]); 76% (active) in assay [4] (at 50.0 µM). Moreover, the growth inhibition in assay [5] (setting [7]) was -1%; in assay [5] (setting [8]) it was 98% (active); in assay [5] (at 50.0 µM) it was 98% (active); in assay [6] (setting [7]), 1%; in assay [6] (setting [8]), 98% (active); in assay [6] (at 50.0 µM) it was 98.8% (active).
As to `Cn1c(CCC2(C)Cc3ccccc3C(=O)O2)cc2ccccc2c1=O` (stereo not given), the growth inhibition was 3% in assay [1] (setting [7]); 31% in assay [1] (setting [8]); 55.2% in assay [1] (at 50.0 µM); -6% in assay [2] (setting [7]); 48% in assay [2] (setting [8]); 69.7% in assay [2] (at 50.0 µM). Moreover, the growth inhibition in assay [3] (setting [7]) is 0%; in assay [3] (setting [8]), 79% (active); in assay [3] (at 50.0 µM), 73.9% (active); in assay [4] (setting [7]), -11%; in assay [4] (setting [8]), 27%; in assay [4] (at 50.0 µM), 28.4%. Besides, the growth inhibition is -27% in assay [5] (setting [7]); 86% (active) in assay [5] (setting [8]); 75.3% (active) in assay [5] (at 50.0 µM); 2% in assay [6] (setting [7]); 48% in assay [6] (setting [8]); 49% in assay [6] (at 50.0 µM).
For `[Cl][Pt+2][Cl].[NH-]c1cc2ccccc2cc1[NH-]`, the growth inhibition in assay [1] (setting [7]) was 2%; in assay [1] (setting [8]), 0%; in assay [1] (at 50.0 µM) it was 64.5%; in assay [2] (setting [7]) it was -34%; in assay [2] (setting [8]) it was 16%; in assay [2] (at 50.0 µM), 51.4%. Further, the growth inhibition in assay [3] (setting [7]) is 0%; in assay [3] (setting [8]), 1%; in assay [3] (at 50.0 µM), 69.2%; in assay [4] (setting [7]), 1%; in assay [4] (setting [8]), 17%; in assay [4] (at 50.0 µM) it was 45%. Moreover, the growth inhibition in assay [5] (setting [7]) is 0%; in assay [5] (setting [8]), 14%; in assay [5] (at 50.0 µM), 20.4%; in assay [6] (setting [7]), 0%; in assay [6] (setting [8]) it was -24%; in assay [6] (at 50.0 µM) it was 76.2% (active).
In the case of `COc1ccc(CCCCI)cc1`, the growth inhibition in assay [1] (setting [7]) was -4%; in assay [1] (setting [8]), 95% (active); in assay [1] (at 50.0 µM), 94.6% (active); in assay [2] (setting [7]) it was -14%; in assay [2] (setting [8]) it was 94% (active); in assay [2] (at 50.0 µM) it was 95.2% (active). Also, the growth inhibition in assay [3] (setting [7]) is -6%; in assay [3] (setting [8]) it was 97% (active); in assay [3] (at 50.0 µM) it was 94.2% (active); in assay [4] (setting [7]) it was 2%; in assay [4] (setting [8]), 97% (active); in assay [4] (at 50.0 µM) it was 96.4% (active). The growth inhibition in assay [5] (setting [7]) was 0%; in assay [5] (setting [8]), 96% (active); in assay [5] (at 50.0 µM) it was 97% (active); in assay [6] (setting [7]), 16%; in assay [6] (setting [8]), 98% (active); in assay [6] (at 50.0 µM), 96.9% (active).
`CCN(CC)CCCNc1cccc2ccc(OC)nc12`: the growth inhibition in assay [1] (setting [7]) was 1%; in assay [1] (setting [8]) it was 50%; in assay [1] (at 50.0 µM) it was 73.8% (active); in assay [2] (setting [7]) it was 0%; in assay [2] (setting [8]) it was 24%; in assay [2] (at 50.0 µM), 13%. The growth inhibition in assay [3] (setting [7]) is -9%; in assay [3] (setting [8]), 60%; in assay [3] (at 50.0 µM), 66%; in assay [4] (setting [7]), -1%; in assay [4] (setting [8]) it was 33%; in assay [4] (at 50.0 µM), 32.7%. Moreover, the growth inhibition in assay [5] (setting [7]) was 2%; in assay [5] (setting [8]), 40%; in assay [5] (at 50.0 µM) it was 51.8%; in assay [6] (setting [7]) it was 4%; in assay [6] (setting [8]) it was 28%; in assay [6] (at 50.0 µM), 53.5%.
In the case of `CC(/C=C/c1cccs1)=N\NC(=S)NCC(C)C`, the growth inhibition was -3% in assay [1] (setting [7]); 95% (active) in assay [1] (setting [8]); 95.6% (active) in assay [1] (at 50.0 µM); 11% in assay [2] (setting [7]); 96% (active) in assay [2] (setting [8]); 96.2% (active) in assay [2] (at 50.0 µM). The growth inhibition in assay [3] (setting [7]) was 9%; in assay [3] (setting [8]) it was -24%; in assay [3] (at 50.0 µM), 97% (active); in assay [4] (setting [7]) it was -2%; in assay [4] (setting [8]), 96% (active); in assay [4] (at 50.0 µM), 94% (active). The growth inhibition in assay [5] (setting [7]) is -1%; in assay [5] (setting [8]), 95% (active); in assay [5] (at 50.0 µM) it was 96.9% (active); in assay [6] (setting [7]) it was 3%; in assay [6] (setting [8]), 96% (active); in assay [6] (at 50.0 µM) it was 97% (active).

Source of the values: PubChem BioAssay (NCI).
